Results reported in PubChem BioAssay (NCATS).
Where “and” joins values, the source holds several entries; their conditions need not be identical. Equal entries are not always repeated. Records with an inconclusive call do not appear. Calls of active or inactive are those of the source. The call rests on the fitted dose curve; in most records, active means well fitted curve in the direction sought with a large enough effect; inconclusive means small, poorly fitted or top-dose-only effect, or another doubt; inactive means no such curve, though single readings can be large; an effect the other way counts as inactive or inconclusive.

Tests used:
[1] = Viability qHTS for spleen associated tyrosine kinase inhibitor (SYKi) drug resistant MV4-11 cells (AID 1963824); further: nearly all actives have a fitted effect of over 35% in size; further: potency means the concentration at half of the fitted maximal effect
Method in brief: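 SYK inhibitor-resistant MV4-11 AML cells, 500 per well, added to predispensed compounds and incubated 72 hr at 37 C, 5% CO2. Viability measured by CellTiter-Glo luminescence after 10 min at room temperature.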

[2] = Cellular viability qHTS for adrenocortical cancer (ACC) cell line NCI-H295R (AID 1963990); further: nearly all actives have a fitted effect of over 60% in size; further: potency means the concentration at half of the fitted maximal effect
Method in brief: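 Luminescent ATP read-out (CellTiter-Glo, 20 min RT) after 48 h drug exposure of NCI-H295R cells; a titration up to 46 uM final. Data normalized to doxorubicin (100% inhibition) and DMSO (0%); 4-parameter fit gives IC50, max response.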

[3] = Quantitative highthroughput screen to assess conditional lethalithy of NOMO1 cells grown in RPMI1640 with untreated serum (RPMI+s) (AID 1963876); further: nearly all actives have a fitted effect of over 35% in size
Method in brief: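 Each medium arm—HPLM with 10% dialyzed FBS, or RPMI1640 with 5 mM glucose and 10% untreated or dialyzed FBS—was screened against an 11-point, 3-fold compound titration for 48 h at 37 °C, with CellTiter-Glo luminescence as endpoint.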

Compound | Potency [1] | Potency [2] | Potency [3]
CC(C)(CNC(=O)c1cccc(-c2noc(C(F)(F)F)n2)c1)c1coc(-c2ccccc2)n1 | 14.8 µM (active) | inactive | –
CC(C)NC(=O)C1CCC(n2c(NC(=O)c3ccc(F)cc3)nc3ccc(CN4CCC(C(C)(C)O)CC4)cc32)CC1 (configuration not stated) | 2.04 µM (active) | 10.1 µM (active) | –
O=C(O)c1ccccc1Nc1cccc(C(F)(F)F)c1 | inactive | inactive | –
CCNCCS(=O)(=O)NC[C@@]1(c2ccccc2)SC(NC(=O)C(C)(C)C)=NN1C(=O)C(C)(C)C | 0.003 µM (active) | 0.316 µM (active) | –
CCc1ccc(C=C2SC(=S)NC2=O)cc1 | – | – | inactive
CCC(=O)c1ccc2c(c1)N(CCCN(C)C)c1ccccc1S2 | 21.1 µM (active) | 14.6 µM (active) | –
CO/N=C(\C(=O)O)c1csc(NC(=O)CCl)n1 | inactive | inactive | –
CCOCc1nc2c(N)nc3ccccc3c2n1CC(C)(C)O | 18.6 µM (active) | inactive | –
CN(C(=O)CN(CCO)CC(=O)N(C)C(C)(C)Cc1ccccc1)C(C)(C)Cc1ccccc1 | 9.44 µM (active) | 23.1 µM (active) | –
Nc1ncc(C(=O)NC2CN(C(=O)C3CC3)C2)c2ccc(-c3cccc(F)c3)nc12 | 7.42 µM (active) | inactive | –
CN1CCN(CCC(=O)N2c3ccccc3Sc3ccc(C(F)(F)F)cc32)CC1 | 23.7 µM (active) | 23.1 µM (active) | –
O=C(OCCOCCO)c1ccccc1Nc1cccc(C(F)(F)F)c1 | 14.6 µM (active) | 25.9 µM (active) | –
NS(=O)(=O)c1ccc(NC(=S)N2CCN(C/C=C/c3ccccc3)CC2)cc1 | 14.8 µM (active) | inactive | –
COc1ccc2[nH]c(S(=O)Cc3ncc(C)c(OC)c3C)nc2c1 (configuration not stated) | 1.64 µM (active) | inactive | –
CC[C@]12CCCN3CCc4c(n(c5ccccc45)C(=O)C1)[C@@H]32 | 8.41 µM (active) and 23.1 µM (active) | 5.8 µM (active) | –
O=C(/C=C/c1ccccc1)NCCO | inactive | 14.6 µM (active) | –
CN(C)CCOC1=Cc2ccccc2Sc2ccc(Cl)cc21 | 15 µM (active) | 20.6 µM (active) | –
Cc1cc(C(=O)Nc2cc(Oc3ccc4nc(NC(=O)C5CC5)cn4n3)ccc2C)n(C)n1 | 14.8 µM (active) | 22.4 µM (active) | –
CC[N+]1(CC)CCC(=C(c2ccccc2)c2ccccc2)C1C (configuration not stated) | 8.2 µM (active) | inactive | –
